Assay outcomes from PubChem.
HTT aggregate: reduces HttQ103-GFP aggregates in PC12 cells; PC12 HttQ103-GFP aggregates, Acumen cytometry, 40 h; 220,000 tested, 1.1% active; Potency, µM (highest dose often 46.1 µM), without a hit: at the highest dose activity change, negative = inhibition, most hits filed as inhibitors; also: potency is read from the fitted curve at half-maximal effect; % is scaled to controls: 0 for no effect and ±100 for the full control effect; nearly all actives have a fitted effect of over 60% in size
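Huntingtin Q103 exon 1–GFP aggregates in induced PC12 cells (100 nM tebufenozide) were quantified by cytometry from lysates, with compounds dosed in titration.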
HTT cytoprotect: cytoprotection in Huntington HTT-Q103 PC12 cell model; PC12 HTT-Q103 induced, cytoprotection, ATP luminescence, 40 h; Potency, µM (highest dose often 56.4 µM), for inactives: cytoprotection (ATP increase), most hits filed as activators; 230,000 tested, 0.14% active; also: potency is read from the fitted curve at half-maximal effect; % of control where 0% means no effect; nearly all actives have a fitted effect of over 45% in size
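Readout: ATPlite luminescence (ATP level). Model: stable PC12, inducible Htt exon1 Q103-GFP. Inducer: tebufenozide, 100 nM final. Compounds: dose series. No G418 in medium.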
PNC inhibitor: inhibitors of perinucleolar compartment assembly | 140,000 tested, 3.1% active | AID 2417 | activity change (PNC), negative = inhibition, % at 10 µM | PC3M PTB-GFP, PNC prevalence imaging, 16 h; active compounds read low;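 active = readout at or below -70, meaning at least 70% loss of cells showing the perinucleolar compartment, a nuclear body marking cancer cells; inconclusive = readout between -30 and a set limit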;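 also: plate controls were DMSO wells for no effect and camptothecin positive control wells for full effect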
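PC3M cells stably expressing PTB-GFP, 750–1000 cells/well, treated 16 h at 37 °C with compound (23 nl of library stock), in duplicate. After paraformaldehyde fixation and Hoechst stain, imaged at 20x; PNC prevalence scored by image analysis.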
Active calls of the source: *; ? = inconclusive; / = not tested or not shown; ! = not active in a repeat; [ ] = another dose, or the depositor's remark. The full list was thinned out, with hits kept by preference. Unless noted, calls follow the shape of the dose curve; as a rule, active = well fitted curve in the direction sought with a large enough effect; inconclusive = small, poorly fitted or top-dose-only effect, or another doubt; inactive = no such curve, though single readings can be large; an effect the other way counts as inactive or inconclusive.

SMILES	HTT aggregate	HTT cytoprotect	PNC inhibitor
Cc1ccccc1NC(=O)CCC(=O)N/N=C/c1cc([N+](=O)[O-])ccc1O	13µM*	/	?
CC1(C)Cc2c(C#N)c(N3CCN(C(=O)c4ccccc4)CC3)nc(Cc3ccccc3)c2CO1	22µM*	-23%	10
Cc1nnc(-c2ccccc2)c(=O)n1/N=C/c1c(O)ccc2ccccc12	3.2µM*	-51%	-26
CCOC(=O)Cc1nnc2c(Nc3ccc(C)cc3)nc3nonc3n12	-12%	16%[10 µM]	29
CCc1ccc(/C=C/C(=O)c2c(C)cc(C)[nH]c2=O)cc1	25µM*	9%[10 µM]	21
CCn1c(Cc2cccc3ccccc23)nnc1SCC(=O)Nc1nccs1	-10%	8%[10 µM]	-100*
CCOC(=O)c1sc(N=NC2=C(O)CCCC2=O)c(C(=O)OCC)c1C	8%	-32%	/
COc1ccc(NC(=O)c2cc(-c3ccccc3)nc3c2c(C)nn3-c2ccccc2)c(OC)c1	-14%	22%[10 µM]	-89*
CC(=O)N(Cc1ccc(Br)cc1)c1cccc(C)c1C	-7%	-19%	/
O=C1OC(c2cccc([N+](=O)[O-])c2)C2(CCCC2)C(=O)C12CCCCC2 (configuration not stated)	-12%	12%[10 µM]	48
Cc1ccc2cc(COC(=O)c3ccncc3)c(=O)[nH]c2c1	-9%	5%	23
CC(C)(C)NC(=S)NNC(=O)c1ccccc1Cl	?	-7%[10 µM]	-13
C/C(Cl)=C\Cn1c(O)c(N=NC(N)=S)c2ccccc21	-20%[9.22 µM]	-45%[10 µM]	/
Cc1ccccc1Nc1nc(N)nc(CN2CCN(Cc3ccc4c(c3)OCO4)CC2)n1	9%[9.22 µM]	21%[10 µM]	/
COc1ccccc1NC(=S)NC(=O)c1ccc(-c2ccc(Cl)cc2)o1	-6%	-25%	-9
N=c1n(CCN2CCCC2)c2ccccc2n1CC(O)c1ccco1 (configuration not stated)	-29%	-2%[10 µM]	-92*
COc1cccc(C2=CC(c3cccc(OC)c3OC)n3nnnc3N2)c1 (configuration not stated)	-13%	-21%	-87*
CC(=O)c1cccc(NC(=O)c2ccc(NS(C)(=O)=O)cc2)c1	0%	-25%[10 µM]	-119*
CC(C)OC(=O)CSc1nc2cccnc2n1C1CCCCC1	-14%	1%	-15
Cc1nc(C)c(C(=O)C2=C(O)C(=O)N(CCN(C)C)C2c2ccccc2)s1 (configuration not stated)	-14%	-2%	?
COCCN1Cc2cccc(C(=O)Nc3cc(C)cc(C)c3)c2C1=O	-5%	-18%	-85*
Oc1ccc(CN2CCN(Cc3ccccc3)CC2)c2cccnc12	3%	-4%	?
COc1ccc(C(=O)c2coc3ccc(O)c(CN4CCCCC4)c23)cc1	-10%	-11%[10 µM]	2
COc1ccc(-c2nc(-c3ccccc3OC)no2)cc1OC	-8%	-41%	12
CCN(Cc1ccccc1)S(=O)(=O)c1cc(C(=O)NC(C)C2CC3CCC2C3)ccc1OC (configuration not stated)	-29%	-2%[10 µM]	-15
SMILES	HTT aggregate	HTT cytoprotect	PNC inhibitor
COC(=O)C1=C(C)NC(=O)C1(NC(=O)c1ccncc1)C(F)(F)F (configuration not stated)	-19%	-25%	/
CC(C)Cn1c(-c2csc3ccccc23)n[nH]c1=S	10%	0%	?
O=C(NC1CCCCC1)Sc1ccc(Cl)cc1	-1%	-24%[10 µM]	24
C[S+](CC[C@H](N)C(=O)O)C[C@H]1O[C@@H](n2cnc3c(N)ncnc32)[C@H](O)[C@@H]1O (some centres not stated)	-2%	17%	/
Cc1ccc(NC(=O)CCc2c(C)nc3ncnn3c2C)cc1	15%	6%	59
O=c1oc2ccccc2c(NCc2ccc(Cl)cc2)c1[N+](=O)[O-]	7%[9.22 µM]	10%[10 µM]	/
Cc1nn(-c2ccccc2)c(N2CCCC2)c1/C=N/NC(=O)C1CC1	-17%	-44%	/
C/C(N)=C(/C#N)C(=O)CSc1nnc(-c2ccccc2Br)o1	11%	-15%	-8
COc1ccc(NC(=O)N2CCCC2)cc1OC	30%	12%	-109*
COc1ccc(C(=O)NN/C(C)=C/C(=O)C(F)(F)C(F)(F)C(F)(F)F)cc1	11µM*	41%[10 µM]	13
O=Cc1ccccc1OCCOc1ccccc1C=O	35µM*	-24%[10 µM]	47
O=c1cc(-c2ccccc2)[nH]c2cc(Cl)ccc12	-1%	-195%[96.6 µM]	-119*
CCCCOc1cc(C(=O)NCCN(CC)CC)c2ccccc2n1	?	-45%	-115*!
Cc1onc(-c2ccccc2)c1C(=O)Nc1nc(-c2ccc(F)c(F)c2)cs1	-3%	-30%	?
CCC(=O)Nc1ccc(OC)cc1OC	0%	-5%[0.074 µM]	?
